{"source": "PubChem BioAssay AID1347416", "about": "(National Center for Advancing Translational Sciences (NCATS), 2020)", "note": "The whole screen tested about 4,100 compounds, of which about 1,600 (39%) were called active. Roughly 25% stayed inconclusive and do not appear here. Calls come from the whole dose curve; as a rule, active = well fitted inhibition curve with a large enough effect; inconclusive = small, poorly fitted or top-dose-only effect; inactive = no such curve, though single readings can be large or run the other way. This is one part of the list. % is set by controls: 0 for no effect and ±100 for the full control effect; potency is the fitted concentration of half-maximal effect."}
{"assay": "qHTS Validation assay for Inhibitors of Plasmodium falciparum Dd2 growth in vitro; note: nearly all actives have a fitted effect of over 70% in size", "details": "P. falciparum Dd2 in RBCs, SYBR Green growth, 72 h; series mostly up to 28.7 µM; activity change, negative = inhibition: at the top concentration", "in_short": "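P. falciparum Dd2-infected red blood cells (2.5% hematocrit, 0.3% parasitemia) grown 72 h at 37 °C under 5% O2 with compounds in a titration, 29 uM to 0.5 nM final. Growth read as SYBR Green-1 fluorescence after ~16 h lysis; artesunate 300 nM as positive control.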"}
{"smiles": "COC(=O)c1cnn(-c2ccc(C(=O)Nc3cccc(C(C)=O)c3)cc2)c1N", "activity change, negative = inhibition": "7.57% (inactive)"}
{"smiles": "CC1(CNc2ccccc2)COc2ccc(C(=O)NCc3cccc(F)c3)cc2N1", "note": "(stereo unspecified)", "activity change, negative = inhibition": "-24.8% [at 43.1 µM] (inactive)"}
{"smiles": "Clc1ccc2c(N/N=C/c3cccc(Br)c3)ccnc2c1", "Potency": "10.6 µM (active)"}
{"smiles": "O=C(NC(=S)Nc1ccc(NC(=O)c2cccs2)cc1)c1ccco1", "Potency": "9.44 µM (active)"}
{"smiles": "O=C(N/N=C/c1ccc(OCc2ccccc2)cc1)c1ccco1", "Potency": "13.3 µM (active)"}
{"smiles": "COc1ccc(-c2[nH]nc3ncc(-c4cccnc4)nc23)cc1F", "Potency": "3.85 µM (active)"}
{"smiles": "CCc1ccc2c(c1)cc(CN(C(=S)Nc1cccc(C)c1)C1CC1)c1nnnn12", "Potency": "3.35 µM (active)"}
{"smiles": "Cc1ccc2[nH]c(-c3ccccc3)cc(=O)c2c1", "Potency": "4.73 µM (active)"}
{"smiles": "Fc1ccc(Oc2nc(-c3ccccn3)nc3ccccc23)cc1", "Potency": "13.3 µM (active)"}
{"smiles": "O=C(CCCc1ccccc1)N1CCC[C@H]1c1nc(-c2ccccc2)no1", "activity change, negative = inhibition": "-16.8% (inactive)"}
{"smiles": "O=C(Nc1c(C(=O)N2CCN(c3ccc(F)cc3)CC2)oc2ccccc12)c1ccco1", "activity change, negative = inhibition": "10% (inactive)"}
{"smiles": "Cc1sc2ncnc(NCC3(N4CCOCC4)CCCCC3)c2c1C", "activity change, negative = inhibition": "-18.8% (inactive)"}
{"smiles": "O=c1cc(-c2ccncc2)oc2c(-c3ccccc3O)nccc12", "activity change, negative = inhibition": "-21.3% [at 43.1 µM] (inactive)"}
{"smiles": "Cc1ncc(CN2CCC(C(=O)Nc3ccc(-n4cccn4)cc3)CC2)s1", "Potency": "4.73 µM (active)"}
{"smiles": "COc1ccc(-c2noc(CCCC(=O)O)n2)cc1", "activity change, negative = inhibition": "22.9% (inactive)"}
{"smiles": "CC(=O)Nc1cccc(-c2ncc3c(n2)OCCN(Cc2ccccc2)C3=O)c1", "activity change, negative = inhibition": "-29.5% [at 43.1 µM] (inactive)"}
{"smiles": "COc1ccc(-c2cc(=O)oc3c4c(ccc23)OCN(Cc2ccccc2)C4)cc1", "Potency": "2.99 µM (active)"}
{"smiles": "Cc1cc(C)cc(N2CCN(c3cc(C4CC(O)C4)nc(C)n3)CC2=O)c1", "note": "(stereo unspecified)", "activity change, negative = inhibition": "6.34% (inactive)"}
{"smiles": "COc1cccc(N2CCN(c3nc(C(=O)NCc4cccc(C)c4)cs3)CC2)c1", "activity change, negative = inhibition": "16.3% (inactive)"}
{"smiles": "CCOc1cc(C2c3c(-c4ccccc4O)n[nH]c3C(=O)N2Cc2cccnc2)ccc1O", "note": "(stereo unspecified)", "activity change, negative = inhibition": "0.886% (inactive)"}
{"smiles": "Cc1ccc(C(=O)Nc2sc3c(c2C(=O)O)CCCCC3)o1", "activity change, negative = inhibition": "3.56% (inactive)"}
{"smiles": "O=c1cc(-c2ccncc2)oc2c(-c3cccc(CO)c3)nccc12", "activity change, negative = inhibition": "-23% [at 43.1 µM] (inactive)"}
{"smiles": "COc1ccc(OC)c(C2Nc3c(C)cc(C)cc3-c3cc(C)nn32)c1", "note": "(stereo unspecified)", "activity change, negative = inhibition": "-26.2% (inactive)"}
{"smiles": "O=C(c1ccco1)N1CCCN(c2cc(-c3ccc(Br)cc3)[nH]n2)CC1", "activity change, negative = inhibition": "6.44% (inactive)"}
{"smiles": "CCOc1ccc(/C=C/C(=O)Nc2ccc3nc(N(CC)CC)cc(C)c3c2)cc1OC", "Potency": "1.88 µM (active)"}
{"smiles": "O=C(c1ccc2nc[nH]c2c1)N1CCCN(c2cc(-c3ccc(Cl)cc3)[nH]n2)CC1", "activity change, negative = inhibition": "25.3% (inactive)"}
{"smiles": "COc1ccc(CCNC(=O)Cn2c(-c3cccs3)cc3cc(F)ccc32)cc1OC", "Potency": "4.73 µM (active)"}
{"smiles": "O=C(C1Cn2cccc2C(=O)N1Cc1ccccc1)N1CCN(c2ncccn2)CC1", "note": "(stereo unspecified)", "activity change, negative = inhibition": "-10.5% (inactive)"}
{"smiles": "CCn1cc(C(=O)N2CCN(c3ccccc3)CC2)c(=O)c2cc(S(=O)(=O)N(C)C3CCCCC3)ccc21", "activity change, negative = inhibition": "31.9% (inactive)"}
{"smiles": "O=C(C1CC1)N1CCC(c2nc(C3CCOCC3)no2)CC1", "activity change, negative = inhibition": "0% (inactive)"}
{"smiles": "CCN(CC)CCNC(=O)c1c(O)c2cccc3c2n(c1=O)CCC3", "Potency": "10.6 µM (active)"}
{"smiles": "CCOc1ccccc1CN1CCC2(CCN(C(=O)OC)CC2)Oc2ccccc21", "activity change, negative = inhibition": "9.84% (inactive)"}
{"smiles": "O=C(c1cccs1)N1CCCCCC1CN1CCCC1", "note": "(stereo unspecified)", "Potency": "10.6 µM (active)"}
{"smiles": "CNC(=O)[C@@H]1CN(Cc2cc(C(F)(F)F)ccc2Cl)C[C@H]1CO", "activity change, negative = inhibition": "11.3% (inactive)"}
{"smiles": "CC(C)c1cc(C(=O)Nc2cc(Cl)ccc2O)no1", "Potency": "6.68 µM (active)"}
{"smiles": "Cc1ccc2c(c1)c1c3n2CCCN(Cc2ccccc2)C3CCC1", "note": "(stereo unspecified)", "Potency": "4.22 µM (active)"}
{"smiles": "Cc1cccc(NC(=O)Cn2c(C)cc3nc4n(c(=O)c32)CCCCC4)c1C", "activity change, negative = inhibition": "-16.8% (inactive)"}
{"smiles": "Cc1cc(Nc2ccc(Br)cc2)n2nc(C)nc2n1", "Potency": "7.5 µM (active)"}
{"smiles": "COc1cc(O)c(C(CCN2CCCC(C)C2)c2ccc3c(c2)OCO3)c(OC)c1", "note": "(stereo unspecified)", "Potency": "0.531 µM (active)"}
{"smiles": "CCn1ncc(Br)c1C(=O)Nc1sc2c(c1C(N)=O)CCC2", "activity change, negative = inhibition": "23.8% (inactive)"}
{"smiles": "Cc1cccc(CCNC(=O)CCS(=O)(=O)c2cc3c(cc2Cl)NC(=O)CO3)c1", "activity change, negative = inhibition": "22.2% (inactive)"}
{"smiles": "Cc1noc(C)c1S(=O)(=O)N1CCCN(Cc2ccncc2)C(c2ccccc2)CC(=O)NCC1", "note": "(stereo unspecified)", "Potency": "7.5 µM (active)"}
{"smiles": "Cc1ccc(S(=O)(=O)c2nnn3c2nc(N2CCN(c4ccccn4)CC2)c2ccccc23)cc1", "Potency": "7.5 µM (active)"}
{"smiles": "CC1=C[C@@H](CNC(=O)c2cnccn2)[C@H](C(C)C)C[C@H]1Cc1nc2ccc(F)cc2[nH]1", "activity change, negative = inhibition": "-19% [at 43.1 µM] (inactive)"}
{"smiles": "NC1CC(c2cc(N3CCCN(C(=O)c4ccoc4)CC3)ncn2)C1", "note": "(stereo unspecified)", "activity change, negative = inhibition": "45.1% (inactive)"}
{"smiles": "c1ccc(-c2nc(NCc3ccco3)c3ccccc3n2)nc1", "Potency": "5.96 µM (active)"}
{"smiles": "COC(=O)[C@H](Cc1ccc(OC)cc1)NC(=O)[C@H]1CN(C(=O)c2ccc(N(C)C)cc2)CCN1C(=O)c1cccs1", "Potency": "0.188 µM (active)"}
{"smiles": "Fc1ccc(F)c(Nc2c3c(nc4ccc(Cl)cc24)CCC3)c1", "activity change, negative = inhibition": "-26.2% (inactive)"}
{"smiles": "Cc1cc(C)cc(NC(=O)NCc2c(-n3cccc3)sc3c2CCCC3)c1", "activity change, negative = inhibition": "36.2% (inactive)"}
{"smiles": "CCOc1ccccc1NC(=O)C1CCN(S(=O)(=O)c2c(C)noc2/C=C/c2ccco2)CC1", "Potency": "15 µM (active)"}
{"smiles": "CCn1cc(C(=O)N2CCN(c3ccc(OC)cc3)CC2)c(=O)c2cc(S(=O)(=O)N3CCOCC3)ccc21", "activity change, negative = inhibition": "32.5% (inactive)"}
{"smiles": "Cc1ccc2c(C)c(C(=O)N3CCCC3c3nc(C(C)C)no3)oc2c1C", "note": "(stereo unspecified)", "Potency": "6.68 µM (active)"}
{"smiles": "O=C(c1cc(-c2ccccc2)n[nH]1)N1CCCC(Cc2noc(-c3cnccn3)n2)C1", "note": "(stereo unspecified)", "activity change, negative = inhibition": "1.43% (inactive)"}
{"smiles": "Cc1ccc(-c2nnc(Nc3ccc(OCC(N)=O)cc3)c3ccccc23)cc1S(=O)(=O)NCC1CCCO1", "note": "(stereo unspecified)", "Potency": "4.73 µM (active)"}
{"smiles": "O=C1CCC2(CCCO2)CCN1Cc1ccccc1", "note": "(stereo unspecified)", "activity change, negative = inhibition": "44% (inactive)"}
{"smiles": "CN(C)c1cc(=O)c2ccnc(N3CCN(c4ccccn4)CC3)c2o1", "activity change, negative = inhibition": "12.8% [at 43.1 µM] (inactive)"}
{"smiles": "CC1=C[C@@H](CN2CCC[C@H]2CO)[C@H](C(C)C)C[C@H]1Cc1nnc(-c2ccc(N(C)C)cc2)o1", "Potency": "13.3 µM (active)"}
{"smiles": "CCOC(=O)c1c(S(=O)(=O)N2CCCC(C(=O)N3CCN(c4cc(C)ccc4C)CC3)C2)c(C)n(C)c1C", "note": "(stereo unspecified)", "Potency": "1.5 µM (active)"}
{"smiles": "CN(C)CCCNc1cc(N2CCN(C3CCCCC3)CC2)c2noc3c2c1C(=O)c1ccccc1-3", "Potency": "1.33 µM (active)"}
{"smiles": "CCO[C@H]1CN(C(=O)CCc2nc3c(C)c(C)ccc3[nH]2)C[C@@H]1O", "activity change, negative = inhibition": "14.7% (inactive)"}
{"smiles": "COc1ccc(NC(=O)c2ccc(-c3nnc4ccc(NC(=O)C5CCC5)cn34)cc2)cc1", "Potency": "4.22 µM (active)"}
